# Data taken from the supplement of paper PMC8728848.
# The full list was thinned out, with the strongest signals kept by preference.
# Columns and labels:
# Assay in all cases: glycan array binding signal (z-score within array); higher = stronger binding
# Details in all cases: glycan notation: IUPAC condensed, linker removed
# Fuc(a1-2)Gal(b1-3)GalNAc = target: Fuc(a1-2)Gal(b1-3)GalNAc
# In short: (§1)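 Glycan array data came from 3228 arrays in the Consortium for Functional Glycomics database, and only arrays with an available protein sequence were kept. Glycan names were put into IUPAC-condensed notation, and columns mapping to the same glycan were averaged. The binding signal is a within-array Z-score, averaged across arrays of one protein sequence run at different concentrations or buffers and across linkers. A negative Z-score can be read as non-binding.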
# [1] = target: Fuc(a1-2)Gal(b1-3)GalNAc(a1-3)[Fuc(a1-2)]Gal(b1-4)Glc
# In short: as §1
# [2] = target: Fuc(a1-2)Gal(b1-3)GalNAc(a1-3)[Fuc(a1-2)]Gal(b1-4)GlcNAc
# In short: as §1
# [3] = target: Fuc(a1-2)Gal(b1-3)[Fuc(a1-4)]GlcNAc(b1-3)[Fuc(a1-3)[Gal(b1-4)]GlcNAc(b1-6)]Gal(b1-4)Glc
# In short: as §1
# [4] = target: Fuc(a1-2)Gal(b1-4)GlcNAc(b1-3)GalNAc
# In short: as §1
# [5] = target: Fuc(a1-2)Gal(b1-4)GlcNAc6S
# In short: as §1
# [6] = target: Fuc(a1-2)Gal(b1-4)[Fuc(a1-3)]GlcNAc(b1-3)Gal(b1-4)[Fuc(a1-3)]GlcNAc
# In short: as §1
# [7] = target: Fuc(a1-2)[Gal(a1-3)]Gal(b1-4)Glc
# In short: as §1
# [8] = target: Fuc(a1-2)[Gal(a1-4)]Gal(b1-4)GlcNAc
# In short: as §1
# [9] = target: Fuc(a1-2)[GalNAc(b1-3)]Gal
# In short: as §1
# [10] = target: Fuc(a1-3)[Gal(b1-4)]GlcNAc(b1-3)GalNAc
# In short: as §1
# [11] = target: Fuc(a1-3)[Gal(b1-4)]GlcNAc(b1-6)[Gal(b1-3)GlcNAc(b1-3)]Gal(b1-4)Glc
# In short: as §1
# [12] = target: Fuc(a1-3)[GalNAc(b1-4)]GlcNAc
# In short: as §1
# [13] = target: Gal(a1-4)Gal(b1-3)GlcNAc(b1-2)Man(a1-3)[Gal(a1-4)Gal(b1-3)GlcNAc(b1-2)Man(a1-6)]Man(b1-4)GlcNAc(b1-4)GlcNAc
# In short: as §1
# [14] = target: Gal(b1-3)Gal(b1-4)GlcNAc(b1-2)Man(a1-3)[Gal(b1-3)Gal(b1-4)GlcNAc(b1-2)Man(a1-6)]Man(b1-4)GlcNAc(b1-4)GlcNAc
# In short: as §1
# [15] = target: Gal(b1-3)GlcNAc(b1-2)Man(a1-3)[Gal(b1-3)GlcNAc(b1-2)Man(a1-6)]Man(b1-4)GlcNAc(b1-4)GlcNAc
# In short: as §1
# [16] = target: Gal(b1-4)GlcNAc(b1-2)Man(a1-3)[Gal(b1-4)GlcNAc(b1-2)][GlcNAc(b1-4)]Man(b1-4)GlcNAc(b1-4)GlcNAc
# In short: as §1
# [17] = target: Gal(b1-4)GlcNAc(b1-2)Man(a1-3)[GlcNAc(b1-2)Man(a1-6)]Man(b1-4)GlcNAc(b1-4)GlcNAc
# In short: as §1
# [18] = target: Gal(b1-4)GlcNAc(b1-2)Man(a1-6)[Man(a1-3)]Man(b1-4)GlcNAc(b1-4)GlcNAc
# In short: as §1
# [19] = target: Gal(b1-4)GlcNAc(b1-2)[Gal(b1-4)GlcNAc(b1-6)]Man(a1-6)[Gal(b1-4)GlcNAc(b1-2)Man(a1-3)]Man(b1-4)GlcNAc(b1-4)[Fuc(a1-6)]GlcNAc
# In short: as §1
# [20] = target: Gal(b1-4)GlcNAc(b1-6)GalNAc
# In short: as §1
# [21] = target: Gal3S(b1-4)[Fuc(a1-3)]Glc6S
# In short: as §1
# GalNAc3S(b1-4)GlcNAc = target: GalNAc3S(b1-4)GlcNAc
# In short: as §1
# Glc(b1-4)Glc = target: Glc(b1-4)Glc
# In short: as §1
# [22] = target: GlcNAc(b1-2)Man(a1-3)[GlcNAc(b1-2)Man(a1-6)]Man(b1-4)GlcNAc(b1-4)GlcNAc
# In short: as §1
# [23] = target: GlcNAc(b1-3)[GlcNAc(b1-6)]GalNAc
# In short: as §1
# Kdn(a2-3)Gal(b1-4)Glc = target: Kdn(a2-3)Gal(b1-4)Glc
# In short: as §1
# [24] = target: Man(a1-2)Man(a1-3)[Man(a1-2)Man(a1-6)]Man(a1-6)[Man(a1-2)Man(a1-2)Man(a1-3)]Man
# In short: as §1
# [25] = target: Man(a1-2)Man(a1-6)[Man(a1-3)]Man(a1-6)[Man(a1-2)Man(a1-2)Man(a1-3)]Man
# In short: as §1
# [26] = target: Man(a1-3)[Man(a1-6)]Man(a1-6)[Man(a1-2)Man(a1-3)]Man(b1-4)GlcNAc(b1-4)GlcNAc
# In short: as §1
binder,measurement,setting,value
SalT (Orysata sativa) (protein) MTLVKIGLWGGNGGSAQDISVPPKKLLGVTIYSSDAIRSIAFNYIGVDGQEYAIGPWGGGEGTSTEIKLGSSEHIKEISGTHGPVYDLADIVTYLKIVTSANNTYEAGVPNGKEFSIPLQDSGHVVGFFGRSGTLIDAIGIYVHPILEQKLISEEDLNSAVDHHHHHH,glycan array binding signal (z-score),Fuc(a1-2)Gal(b1-3)GalNAc,-0.283
same,glycan array binding signal (z-score),[1],-0.306
same,glycan array binding signal (z-score),[2],-0.31
same,glycan array binding signal (z-score),[3],-0.307
same,glycan array binding signal (z-score),[4],-0.307
same,glycan array binding signal (z-score),[5],-0.308
same,glycan array binding signal (z-score),[6],-0.308
same,glycan array binding signal (z-score),[7],-0.308
same,glycan array binding signal (z-score),[8],-0.309
same,glycan array binding signal (z-score),[9],-0.31
same,glycan array binding signal (z-score),[10],-0.301
same,glycan array binding signal (z-score),[11],-0.31
same,glycan array binding signal (z-score),[12],-0.306
same,glycan array binding signal (z-score),[13],3.59
same,glycan array binding signal (z-score),[14],3.71
same,glycan array binding signal (z-score),[15],3.69
same,glycan array binding signal (z-score),[16],0.03
same,glycan array binding signal (z-score),[17],2.65
same,glycan array binding signal (z-score),[18],4.64
same,glycan array binding signal (z-score),[19],0.799
same,glycan array binding signal (z-score),[20],-0.307
same,glycan array binding signal (z-score),[21],-0.3
same,glycan array binding signal (z-score),GalNAc3S(b1-4)GlcNAc,-0.306
same,glycan array binding signal (z-score),Glc(b1-4)Glc,-0.309
same,glycan array binding signal (z-score),[22],4.06
same,glycan array binding signal (z-score),[23],-0.309
same,glycan array binding signal (z-score),Kdn(a2-3)Gal(b1-4)Glc,-0.306
same,glycan array binding signal (z-score),[24],-0.304
same,glycan array binding signal (z-score),[25],-0.282
same,glycan array binding signal (z-score),[26],5.46
